Screening data (PubChem)
An excerpt weighted towards active compounds, which were near 21% of everything screened.
Pf growth 48h: P. falciparum growth inhibition at 48 hours (one generation) | P. falciparum luciferase growth in erythrocytes, 48 h | Potency, µM (highest dose often 28.7 µM), for the others: top-dose activity change, negative = inhibition, usual class: inhibitors | 310,000 compounds, 5.9% hits | AID 504832; also: potency is read from the fitted curve at half-maximal effect; % is scaled to controls: 0 for no effect and ±100 for the full control effect
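In quantitative HTS format, infected erythrocytes bearing luciferase-reporter parasites were treated for a single generation at 37 C. Luminescence after adding detection reagent served as the growth measure.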
Pf growth 96h: inhibits malaria parasite growth, 96 h | P. falciparum luciferase reporter growth, 96 h | Potency, µM (highest dose often 28.7 µM), without a hit: top-dose activity change, negative = inhibition, most hits filed as inhibitors | 320,000 compounds, 6.9% hits; also: potency is read from the fitted curve at half-maximal effect; % is scaled to controls: 0 for no effect and ±100 for the full control effect
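Parasite growth measured via integrated firefly luciferase reporter in P. falciparum. Infected erythrocytes at 2% hematocrit, 0.05% parasitemia final were treated 96 hours at 37 C under 5% CO2, and luminescence was read.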
NS1 inh: blocks influenza NS1 protein function; 270,000 compounds, 0.4% hits; AID 2326; Potency, µM (highest dose often 46.1 µM), inactives show at the top dose activity, positive = more growth; calls by dose curve; also: potency is read from the fitted curve at half-maximal effect; actives are rising curves; nearly all actives have a fitted effect of over 50% in size
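S. cerevisiae expressing influenza A NS1, grown in glucose, washed, then diluted 1:100 into pH 6.0 -URA galactose medium with 23 nl compound. Growth recovery read as OD600; NS1-free strain serves as control.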
CHX counter: affects cycloheximide protein synthesis inhibition readout, counter-screen; max response, %; 300,000 compounds, 12% hits; AID 2314; cell reporter, cycloheximide protein synthesis inhibition counterscreen; in the data active = max response mostly above about 13%, no sharp cut-off; inactive = mostly below about 14%; also: read at 38.3 µM for the half of the compounds with a filed dose; 0% is about no effect
Shiga toxin inh: Shiga toxin inhibition | inhibition, % at 38.7 µM | 290,000 compounds, 9.2% hits | Vero cells, Shiga toxin protein synthesis inhibition reporter; in the data active = inhibition mostly above about 28%, no sharp cut-off; inactive = mostly below about 43%; also: 0% is about no effect
Sm TGR block: blocks Schistosoma mansoni thioredoxin glutathione reductase; purified TGR, DTNB reduction, TNB absorbance 405 nm; Potency, µM (highest dose often 114 µM), without a hit: at the highest dose activity change, negative = inhibition, most hits filed as inhibitors; 360,000 compounds, 3% hits; AID 485364; also: potency is read from the fitted curve at half-maximal effect; % is scaled to controls: 0 for no effect and ±100 for the full control effect; nearly all actives have a fitted effect of over 60% in size
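TGR 20 nM + NADPH 100 uM (dispensed conc.), cpd preinc 15 min RT; start with NADPH (500 uM addition) then DTNB (15 mM addition). Kinetic TNB absorbance, 405 nm filter. Four-parameter Hill fit across titration.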
* hit, by the source's call; i = inactive; ? = inconclusive; / = not tested or not shown; [ ] = another dose, or the depositor's remark. Unless noted, calls follow the shape of the dose curve; as a rule, active = well fitted curve in the direction sought with a large enough effect; inconclusive = small, poorly fitted or top-dose-only effect, or another doubt; inactive = no such curve, though single readings can be large; an effect the other way counts as inactive or inconclusive.

SMILES	Pf growth 48h	Pf growth 96h	NS1 inh	CHX counter	Shiga toxin inh	Sm TGR block
COc1cccc(NC(=O)c2ncc(Cl)c(Cl)c2Cl)c1	439%	235%	/	32*	63*	1%
O=C(COc1ccccc1)N/N=C/c1ccc2c(c1)OCO2	12%	361%	/	6	24	-3%
COc1cc(C=O)ccc1OCCOc1ccccc1[N+](=O)[O-]	18%	14%	-1%	28*	85*	-5%
COCCn1cnc2c1c(=O)[nH]c(=O)n2Cc1ccccc1	-1%	?	0%	-1	-9	10%
COC(=O)c1ccccc1S(=O)(=O)N(Cc1cc2ccc(OC)cc2[nH]c1=O)CC1CCCO1 (stereo unspecified)	-24%	?	?	-4	-21	0%
O=C(N/N=C/c1ccc2c(c1)OCO2)C1CC1	108%	96%	-16%	37*	49*	7%
Cc1ccc(CS(=O)Cc2ccc(C(=O)NCc3ccccc3Br)o2)cc1 (stereo unspecified)	-18%	?	8%	-2	1	-35%
O=C(NCCc1csc(-c2cccnc2)n1)c1cccc(C(F)(F)F)c1	/	/	/	/	/	-7%
CCOC(=O)c1cc(C#N)c(N2CCCNCC2)nc1C(F)(F)F	-30%	?	4%	-4	-3	?
COc1ccc(-c2nn(-c3ccccc3)cc2/C=N/Nc2ccc3ccccc3n2)cc1OC	2.6µM*	2.3µM*	11%	34*	80*	6%
CCc1ccccc1NC(=O)C1CCN(C(=O)c2ccc([N+](=O)[O-])cc2)CC1	-8%	61%	-6%	1	-8	6%
O=[N+]([O-])c1cc(Cl)c(O)c2ncccc12	-6%	10%	/	24	23	11µM*
Cc1cccc(C)c1OCC(=O)Nc1ccc2c(c1)OCCO2	27%	12µM*	-10%	26	82*	0%
COc1ccc(-c2nn(-c3ccccc3)cc2/C=N/NC(=S)NC(C)C)cc1OC	?	?	26%	1	-10	-1%
CCOc1ccc(C(=O)OCC(=O)NC(C)C)cc1	16%	28%	/	13	20	3%
Cc1ccc(NC(=O)c2oc3ccc4c(c3c2C)C(=O)CC(C)(C)O4)c(C)c1	/	/	/	/	/	7%
Cc1nc(NC(=O)CCl)sc1C(=O)N(C)C	?	21%	3%	-3	23	16µM*
O=C(O)C(c1ccccc1)N1C(=O)c2cccc3cccc(c23)C1=O (stereo unspecified)	-17%	1.5µM*	26%	1	-16	-19%
Cc1cc(C)nc(NS(=O)(=O)c2ccc(NC(=O)Cn3c(=O)oc4ccccc43)cc2)n1	/	6.6µM*	-30%	-3	-5	0%
Cn1nc(C(=O)Nc2sc3c(c2C#N)CCCC3)ccc1=O	143%	100%	/	27*	67	5%
O=C1CSC(=S)N1Cc1cccnc1	-30%	18%	-89%	-6	-9	-23%
CN(CC(=O)Nc1ccccc1C(F)(F)F)C(=O)c1ccc(N2C(=O)CCC2=O)cc1	2%	28%	/	/	/	3%
COc1ccc(C(=O)Nc2cc(C)on2)c(OC)c1	122%	85%	-30%	38*	41*	-7%
Cc1ccc(CN2CCN(Cc3cccc(-n4cccn4)c3)CC2CCO)cc1 (stereo unspecified)	-20%	-33%	0%	-3	26	-15%
S=C(NCCc1ccccn1)NC1CCCCC1	53%	0%	11%	42*	27*	7%
SMILES	Pf growth 48h	Pf growth 96h	NS1 inh	CHX counter	Shiga toxin inh	Sm TGR block
O=C(C#Cc1ccccc1)Nc1ccccc1F	-13%	9.3µM*	-39%	34*	59	-7%
COc1ccc(N2CCN(c3cc(C)c4ccc(O)cc4n3)CC2)cc1	13µM*	126%	-31%	1	17	2%
CCCOc1ccc(-c2nc(-c3ccc([N+](=O)[O-])cc3)cs2)cc1	81%	62%	1%	-1	2	18%
COc1cc(C=O)ccc1OS(=O)(=O)c1ccccc1[N+](=O)[O-]	12%	-28%	-30%	22*	22	-10%
CCCCCCCn1c(NC(=O)CC)nc2ccccc21	1.9µM*	0.93µM*	-93%	-2	-2	34%
CCCc1cc(=O)oc2c(C)c(OCC(=O)N3C[C@H]4C[C@@H](C3)c3cccc(=O)n3C4)ccc12	-13%	?	-7%	1	-7	6%
Cc1nc(N2CCN(C(=O)c3cnccn3)CC2)c2c3c(sc2n1)CC(C(C)(C)C)CC3 (stereo unspecified)	-10%	?	4%	-1	18	-7%
CCn1cc(C(=O)O)c(=O)c2cc(F)c(N3CCNCC3)cc21	?	1.6µM*	-4%	3	-9	-22%
COc1ccccc1NC(=O)C1CCC(CNc2c(N3CCCCC3)c(=O)c2=O)CC1 (stereo unspecified)	34%	0%	3%	-1	-4	8%
O=C1c2ccccc2-c2onc3c(Oc4ccccc4)cc(O)c1c23	96%	/	9%	22*	27	45µM*
NC(=O)c1c(NC(=O)c2ccccc2)sc2c1CCN(Cc1ccccc1)C2	20%	31%	4%	13*	5	-17%
CCn1cc(CNC(=O)NC2CCCCC2)c(C)n1	55%	-18%	3%	19*	65*	-16%
CCc1ccc(NC(=O)Nc2ccon2)cc1	159%	?	-22%	68*	62*	-3%
Cc1ccc(NC(=O)Nc2ccccc2)cc1[N+](=O)[O-]	-92%	?	-8%	52*	146*	-1%
CCOC(=O)c1cccnc1SCC(=O)N(CC)c1cccc(C)c1	/	12µM*	-51%	-7	-11	4%
O=[N+]([O-])c1ccc(/C=C/c2ccc3ccccc3n2)cc1	i	13%	/	21*	30	6%
O=C1N=C(N2C=CC(=C3C=CNC=C3)C=C2)/C(=C/N=NC(=O)c2ccccc2O)S1	-24%	3%	18%	26*	54*	0%
O=C(CCn1c(=O)oc2ccccc21)N1CCN(C(c2ccccc2)c2ccccc2)CC1	5.9µM*	31%	-45%	-5	-2	-1%
COc1ccc(NC(=O)CNC(c2ccccc2)c2ccccc2)cc1Cl	0%	0%	-50%	-4	-4	1%
COc1ccc(OC)c(-c2c(C#N)c(N)nc3c2c(=O)nc2sccn23)c1	-11%	32%	/	-1	9	-4%
Cc1cnc(C(=O)OCC(=O)Nc2ccc3c(c2)OCCO3)cn1	-20%	?	/	/	/	-25%
O=C(Cn1c(=O)nc(-c2ccccc2)c2ccccc21)Nc1ccc(Cl)cc1F	/	/	/	/	/	0%
O=[N+]([O-])c1cc(Cl)c2cccnc2c1O	-6%	-27%	-74%	1	-21	/
O=S(=O)(NCC1(N2CCOCC2)CCCCC1)c1ccc(F)c(F)c1F	?	-10%	/	/	/	-6%
COc1cc(C(CCN2CCCC(C)C2)c2c(OC)cc(OC)c3c(-c4ccccc4)cc(=O)oc23)cc(OC)c1OC (stereo unspecified)	7.4µM*	2.9µM*	-32%	-9	-18	-32%
